Assay outcomes as filed in PubChem BioAssay.
Compounds with a hit are over-represented: about 12% of the library has one in this group of screens.
L3MBTL1 block – blocks human L3MBTL1; Q9Y468; AlphaScreen L3MBTL1–H3K9me1 peptide binding; Potency, µM (doses to about 57.1 µM), usual class: inhibitors; actives 0.66% (n = 230,000); AID 485360; note: nearly all actives have a fitted effect of over 60% in size
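L3MBTL1 50 nM + b-AHA-H3(1-15)K9me1 75 nM, 30 min RT; compound added, 30 min RT; streptavidin donor/Ni-chelate acceptor beads 10 ug/mL each final, 30 min RT dark; AlphaScreen read.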
HP1b chromo inh – HP1-beta chromodomain-methylated histone interaction inhibition | Potency, µM (top dose mostly 114 µM), hits mostly inhibitors | AID 540317 | P83916 | actives 0.56% (n = 390,000) | AlphaScreen HP1-beta / biotin-H3K9me3 peptide binding; note: nearly all actives have a fitted effect of over 70% in size
Target sequence (P83916 whole entry, looked up): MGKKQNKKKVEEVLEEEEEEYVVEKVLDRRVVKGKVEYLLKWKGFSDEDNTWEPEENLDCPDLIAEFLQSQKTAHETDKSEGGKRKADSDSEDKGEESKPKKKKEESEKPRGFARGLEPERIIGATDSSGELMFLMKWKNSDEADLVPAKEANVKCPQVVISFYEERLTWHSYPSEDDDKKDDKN
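Compound inhibition of the preformed complex between 50 nM HP1-beta and 50 nM biotinylated H3K9me3 peptide was read by AlphaScreen. Buffer was PBS pH 7.4 with 0.01% Tween-20. Incubations ran 30 min at room temperature, with 10 ug/mL donor/acceptor beads.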
G9a block – blocks human histone lysine methyltransferase G9a; Q96KQ7; G9a H3K9 monomethylation, AlphaScreen, 2 h; Potency, µM (highest dose often 102 µM), hits mostly inhibitors; actives 8.8% (n = 350,000); note: nearly all actives have a fitted effect of over 75% in size
Target sequence (Q96KQ7 913-1193 limits assumed): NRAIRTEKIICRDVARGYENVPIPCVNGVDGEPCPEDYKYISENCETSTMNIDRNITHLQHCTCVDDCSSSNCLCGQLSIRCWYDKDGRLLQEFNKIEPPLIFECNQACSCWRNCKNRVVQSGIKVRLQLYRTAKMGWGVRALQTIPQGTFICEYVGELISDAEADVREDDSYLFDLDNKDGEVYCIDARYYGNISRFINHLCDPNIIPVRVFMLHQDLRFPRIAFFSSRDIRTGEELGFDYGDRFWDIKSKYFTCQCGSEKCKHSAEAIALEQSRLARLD
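Readings reflect AlphaScreen signal from monomethyl-H3K9 antibody detection. HMT at 20 nM; substrate b-H3K9 500 nM; cofactor SAM 20 uM; 2 h RT reaction; compounds tested as titrations in qHTS with 15 min preincubation.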
Sfp inh – blocks B. subtilis Sfp PPTase activity; actives 3.5% (n = 310,000); AID 1490; Potency, µM, actives largely listed as inhibitors; Biochemical Sfp PPTase activity, qHTS; Q9F4F7;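 note: the enzyme is Sfp with the accession as filed and its product quenches rhodamine fluorescence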
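After 15 min at room temperature with compound, 15 nM Sfp received 5 uM rhodamine-CoA plus 12.5 uM BHQ-2-ybbR (50 mM Hepes pH 7.6, 10 mM MgCl2). Rate came from the fluorescence difference over 30 min, ex 525/em 598 nm.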
BAZ2B inh – BAZ2B (human) inhibition; Q9UIF8; AlphaScreen BAZ2B-H3K14Ac peptide displacement; Potency, µM (series often up to 114 µM), hits mostly inhibitors; actives 4.4% (n = 360,000); AID 504333; note: nearly all actives have a fitted effect of over 60% in size
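Complex of BAZ2B and biotin-H3K14Ac (50 nM apiece) forms over 30 min at RT, then faces library compounds up to 110 uM for another 30 min; AlphaScreen beads added, 20 min dark incubation, luminescence read.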
JMJD2A Tudor inh – JMJD2A Tudor domain (human) inhibition; actives 4.4% (n = 390,000); O75164; AID 504339; AlphaScreen JMJD2A-Tudor / H3K4me3 peptide binding; Potency, µM (doses to about 114 µM), most hits filed as inhibitors; note: nearly all actives have a fitted effect of over 50% in size
A number is an active result; n = inactive; u = inconclusive; x = no result given; ! = a repeat was not active; [ ] = remark or other dose. Calls come from the whole dose curve; as a rule, active = well fitted curve in the direction sought with a large enough effect; inconclusive = small, poorly fitted or top-dose-only effect, or another doubt; inactive = no such curve, though single readings can be large; an effect the other way counts as inactive or inconclusive.

SMILES	L3MBTL1 block	HP1b chromo inh	G9a block	Sfp inh	BAZ2B inh	JMJD2A Tudor inh
O=C(O)c1c[nH]c2ccc(S(=O)(=O)N3CCN(c4ccc(F)cc4)CC3)cc2c1=O	n	n	u	n	u	u
COc1cc(NS(=O)(=O)c2cnc(N)nc2)cc(OC)c1	x	n	n	x	n	n
CCOC(=O)C1=C(C)N(c2ccc(C)cc2)C(=O)/C1=C\c1cccs1	n	u	x	n	10µM	13µM
Cc1cc2c(cc1C)NC(CC(=O)NCc1ccccc1)C(=O)N2 (centres undefined)	n	n	3.2µM	n	n	n
CN1/C(=C\C(=O)CSc2cccc[n+]2[O-])C(C)(C)c2ccccc21	n	n	10µM	16µM	n	n
CCN(CC)c1ccc(NC2CC(=O)N(CCc3ccc(OC)cc3)C2=O)cc1 (centres undefined)	x	u	u	32µM	35µM	40µM
CCCSc1nc2c(c(=O)[nH]1)C(c1ccc(F)cc1F)CC(=O)N2 (centres undefined)	x	n	n	x	n	n
COc1cccc(OC)c1C1=Nn2c(nnc2-c2ccccc2C)SC1	x	x	x	n	x	n
Cc1ccc(-c2nc(-c3cc4c([nH]c3=O)CC(C)(C)CC4=O)sc2C)cc1	x	n	n	x	n	n
Nc1cc(Br)c(N)c(Br)c1	n	n	50.1µM	n	n	n
COc1ccc(-c2csc(Cc3nnc(N4CCOCC4)n3-c3ccccc3)n2)cc1OC	x	n	u	n	u	63µM
CCCNC(=O)c1nnsc1S(=O)(=O)c1ccc(Cl)cc1	n	n	13µM	13µM	n	n
CC1CCN(C(=O)c2cc(-c3ccco3)on2)CC1	x	n	u	n	n	n
COc1cc2cc(Oc3ccc4ccc(=O)oc4c3)c(=O)oc2cc1O[C@@H]1O[C@H](CO)[C@@H](O)[C@H](O)[C@H]1O	32µM	n	x	x	x	n
O=C1CSC(=S)N1/N=C/c1cccnc1	x	n	7.1µM	u	n	n
COc1ccc(N2CCN(C(=O)CCc3c(C)nc4cc(-c5ccc(OC)cc5OC)nn4c3C)CC2)cc1	x	n	u	x	18µM	n
CCN(Cc1ccccc1)C(=O)CCc1nc(CN2CCN(C(=O)c3ccc([N+](=O)[O-])cc3)CC2)no1	x	n	79µM	n	n	n
COc1ccc(C)cc1NS(=O)(=O)c1ccc2c(c1)[C@H]1C=CC[C@H]1[C@@H](c1cccc(Cl)c1)N2	x	n	2.82µM	x	u	u
CC(=O)c1sc2nc(-c3ccco3)ccc2c1N	n	u	x	22µM	50µM	79µM
Cc1cc(C)c(/C=C/c2onc(C)c2S(=O)(=O)N2CCC(C(=O)N3CCN(c4ccccc4)CC3)CC2)c(C)c1	x	n	n	x	n	22µM
CC(=O)c1cccc(OCC(=O)NC2CCCCCC2)c1	n	n	u	x	n	n
Cc1ccc(S(=O)(=O)C(CNS(=O)(=O)c2ccc(F)c(C(F)(F)F)c2)c2ccco2)cc1 (centres undefined)	x	n	n	x	n	n
CCn1ncc(CNC(=O)CCCSc2nc(-c3ccco3)cc(C(F)(F)F)n2)c1C	n	n	15.8µM	n	n	n
CCOC(=O)N1CCN(C(=O)CNC2CCCCCCC2)CC1	n	n	31.6µM	n	50.1µM	31.6µM
Cc1cc(C=O)c(C)n1-c1ccc(NC2CCCC2)c([N+](=O)[O-])c1	n	31.6µM	n	n	n	20µM
SMILES	L3MBTL1 block	HP1b chromo inh	G9a block	Sfp inh	BAZ2B inh	JMJD2A Tudor inh
Cc1ccc2c(c1)C(c1ccccc1)N(C(=O)c1ccc(Br)o1)CC(=O)N2 (centres undefined)	x	n	40µM	n	u	u
CC(C)OCCCNC(=O)C(=O)Nc1ccc2nc3n(c(=O)c2c1)CCCCC3	x	n	n	x	n	n
CCCCCc1cc(=O)oc2c(C(CCN3CCCC(C)C3)c3ccc(OC)cc3)c(OC)cc(OC)c12 (centres undefined)	x	n	u	25µM	u	u
COc1cc(C(=S)N2CCN(c3cccc(Cl)c3)CC2)ccc1O	n	7.08µM	n[0.501 µM]	10µM	44.7µM	63.1µM
Cc1c(NC(=O)Nc2cccs2)cccc1[N+](=O)[O-]	x	n	u	50µM	n	n
O=C1CCCC/C1=C/Nc1ccc2c(c1)OCO2	n	n	35µM	u	u	n
CCOC(=O)c1cnc(Nc2nc3ccccc3o2)nc1CN1CCN(C)CC1	n	n	n[0.501 µM]	n	79µM	u
COc1cccc(/C=N/Nc2nnc(C)n2N)c1O	x	n	n	n	n	u
Clc1ccc(C2=NNC(=NCc3ccc4c(c3)OCO4)SC2)cc1	n	n	28.2µM	n	n	u
Cc1ccccc1-n1c(C)n[nH]c1=S	n	n	22µM	79µM	n	20µM
O=C(CN1C(=O)N/C(=C\c2cccn2-c2cccc(C(=O)O)c2)C1=O)Nc1ccccc1F	x	x	x	x	x	n
Cc1sc2ncnc(N/N=C/c3ccc(O)cc3)c2c1C	n	n	n	n	n	n
COC(=O)Nc1ccc(S(=O)(=O)N2CCN(c3ccc(F)cc3)CC2)cc1	n[11.4 µM]	n	n[12.7 µM]	n	n	n
CCCCC(=O)Nc1ccc(C(=O)NNC(=O)c2ccc(C)c(Br)c2)cc1	n	n	u	n	n	56.2µM
COc1ccc(COC(=O)N/N=C2/C[C@@H](O)[C@@H](O)[C@@H]3[C@H]4C(=O)N(c5ccc(F)cc5F)C(=O)[C@@H]4CC[C@@H]23)cc1	x	x	x	n	x	x
Cc1ccc(-n2cccc2/C=C2\C(=N)N3N=C(C(C)C)SC3=NC2=O)cc1	n	n	u	n	u	u
Cc1ccc(-c2noc(-c3nnn(CC(=O)Nc4cc(C)cc(C)c4)c3N)n2)cc1	x	n	n	x	n	n
O=C(c1ccc2c(c1)OCCO2)N1CCN(Cc2c(F)cccc2Cl)CC1	n	n	n[12.7 µM]	x	n	n
CSc1ccc(CCNC(=O)CCc2c(C)nc3ncnn3c2C)cc1	x	n	n	x	n	n
CN(Cc1ccccc1)C(=O)COC(=O)CNS(=O)(=O)c1ccc2ccccc2c1	n	n	n	x	n	n
Fc1ccc(-c2cc(-c3ccc(F)cc3)c3c(n2)-c2cc(F)ccc2OC3)cc1	x	n	n	x	n	n
CCCNC(=O)c1ccc(Cn2c(SCC(=O)NC(C)C)nc3ccccc3c2=O)cc1	x	n	n	x	n	n
CCc1ccc(-n2c(=O)c3cccnc3n2CC(=O)NCc2ccccc2)cc1	x	n	n	x	n	n
CCOc1ccc2nc(CN3CCN(Cc4ccsc4)C(CCO)C3)ccc2c1 (centres undefined)	n	n	n[12.7 µM]	n	u	n
O=C(O)c1cccc(N2C(=O)/C(=C/c3ccc([N+](=O)[O-])cc3)C=C2c2ccccc2)c1	x	n	16µM	u	40µM	25µM
SMILES	L3MBTL1 block	HP1b chromo inh	G9a block	Sfp inh	BAZ2B inh	JMJD2A Tudor inh
COC(=O)c1ccc2c(=O)n(CCCCCC(=O)N3CCN(c4cc(Cl)ccc4C)CC3)c(=O)[nH]c2c1	x	n	n	x	n	n
CC1CCc2sc(NC(=S)NC(=O)c3ccccc3)c(C#N)c2C1 (centres undefined)	n	n	35µM	u	u	n
O=C(/C=C/c1ccc(-c2ccccc2[N+](=O)[O-])o1)c1ccco1	u	39.8µM	14.1µM	u	39.8µM	17.8µM
COc1ccc(N=Cc2c(O)[nH]c3ccccc23)cc1	n	n	n	n	n	n
O=C(COC(=O)CCCc1nc2ccccc2s1)NC(=O)NCc1ccco1	n	n	u	n	56µM	u
CC1CN(CCCCOc2cccc(Oc3ccccc3)c2)CC(C)O1 (centres undefined)	n	u	n	u	35.5µM	0.891µM
Cc1cc(Br)c2c(c1)C1(OCCO1)C(=O)N2	x	n	n	n	n	n
O=C(COc1cccc2c1CCN(Cc1ccc(Br)cc1)C2=O)NCc1ccco1	n	n	u	n	u	50µM
